# Results: PubChem BioAssay (EPA / NIEHS)
# Results filed as inconclusive are left out. The source made the active and inactive calls. Rule for the calls: active = hit-call score of the fitted dose curve at least 0.9, where 1 is the maximum; inconclusive = response in the unintended direction; inactive = score below 0.9.
# Assay: Tanguay_ZF_120hpf_PFIN_legacy: (Legacy) Oregon State University Tanguay Lab 120 Hour Post-fertilization zebrafish Assay for Pectoral Fin Malformation (AID 2283648);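 note: each larva judged yes or no for fin defect by brightfield with dead larvae skipped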
# Method: Tanguay_ZF_120hpf_legacy is a whole embryo, multiplexed endpoint assay using zebrafish larvae exposed for 120 hours post fertilization on a 96-well plate.Tanguay_ZF_120hpf_PFIN_legacy is one of one assay component(s) measured or calculated from the Tanguay_ZF_120hpf_legacy assay. It is designed to make measurements of zebrafish development as detected with brightfield microscopy of developing zebrafish embryos.Data from the assay component Tanguay_ZF_120hpf_PFIN_legacy was analyzed into 1 assay endpoints. This assay endpoint, Tanguay_ZF_120hpf_PFIN_legacy, was analyzed in the positive analysis fitting direction relative to DMSO as the negative control and baseline of activity. Using a type of morphology reporter, gain-of-signal activity can be used to understand changes in developmentals as they relate to the whole embryo. To generalize the intended target to other relatable targets, this assay endpoint is annotated to the zebrafish development intended target family, where the subfamily is pectoral fin morphogenesis.
# Zebrafish husbandry: Tropical 5D wild-type adult zebrafish were housed in at an approximate density of 1000 per 100 gallon tank at the Sinnhuber Aquatic Research Laboratory, Oregon State University, Corvallis, OR. Each tank was kept at standard laboratory conditions of 28C on a 14-h light/10-h dark photoperiod in fish water consisting of reverse osmosis water supplemented with a commercially available salt (Instant Ocean). Spawning funnels were placed into the tanks the night prior, and embryos were collected and staged. To increase bioavailability, the chorion was enzymatically removed using pronase (63.6mg/ml, >/= 3.5U/mg, Sigma-Aldrich: P5147) at 4 hours post fertilization (hpf) using a custom automated dechorionator.Chemical exposures: Six hpf dechorionated embryos were placed 1 embryo per well in a 96-well plate prefilled with 90 ul of EM using automated embryo placement systems (AEPS). Ten microliters of each row of dilution plate 2 was added to 2 exposure plates. The final DMSO concentration used was 0.64% (vol/vol). Thirty-two embryos were also exposed to 5uM trimethyltin chloride (positive control). Plates were sealed to prevent evaporation and foil covered to reduce light exposure and kept in a 28C incubator. Embryos were statically exposed until 120 hpf. At 24 hpf, embryos were assessed for photomotor response using a custom photomotor response analysis tool (PRAT) and for developmental toxicity endpoints (MO24: mortality at 24 hpf, DP: developmental progression, SM: spontaneous movement, and NC: notochord distortion). At 120 hpf, locomotor activity was measured using Viewpoint Zebralab and assessed for 18 endpoints. Zebrafish acquisition and analysis program (ZAAP), a custom program designed to inventory, acquire, and manage zebrafish data, was used to collect developmental endpoints as either present or absent (i.e., binary responses were recorded). If mortality occurred for an embryo (at either 24 or 120 hpf), the non-mortality endpoints were not measured.
SMILES,outcome,AC50
CN(C)NC(=O)CCC(=O)O,inactive,–
CNC(=O)Oc1cccc2c1OC(C)(C)O2,inactive,–
CC1=NNC(=O)N(/N=C/c2cccnc2)C1,inactive,–
Cc1nn(-c2cc(NS(C)(=O)=O)c(Cl)cc2Cl)c(=O)n1C(F)F,inactive,–
CC(COc1ccc(Oc2ccccc2)cc1)Oc1ccccn1 (stereo not given),inactive,–
CSc1nc(NC(C)C)nc(NC(C)C)n1,inactive,–
CON=C(C(=O)OC)c1ccccc1CON=C(C)c1cccc(C(F)(F)F)c1,inactive,–
CCOP(=S)(Oc1cnc(C(C)(C)C)nc1)OC(C)C (stereo not given),inactive,–
CC[C@H](C)[C@H]1O[C@]2(C=C[C@@H]1C)C[C@@H]1C[C@@H](C/C=C(\C)[C@@H](O[C@H]3C[C@H](OC)[C@@H](O[C@H]4C[C@H](OC)[C@@H](NC)[C@H](C)O4)[C@H](C)O3)[C@@H](C)/C=C/C=C3\CO[C@@H]4[C@H](O)C(C)=C[C@@H](C(=O)O1)[C@]34O)O2,inactive,–
CC(C)N(C(=O)SCC(Cl)=C(Cl)Cl)C(C)C,inactive,–
CCOC(=O)COc1cc(-c2nn(C)c(OC(F)F)c2Cl)c(F)cc1Cl,inactive,–
COc1ccc(C(=CC(=O)N2CCOCC2)c2ccc(Cl)cc2)cc1OC,–,45.5 µM (active)
CN(C)[C@@H]1C(=O)C(C(N)=O)=C(O)[C@@]2(O)C(=O)C3=C(O)c4c(O)cccc4[C@@](C)(O)[C@H]3[C@H](O)[C@@H]12,inactive,–
CN(C)C(=O)Nc1cccc(C(F)(F)F)c1,inactive,–
O=C(O)c1cc(Oc2ccc(C(F)(F)F)cc2Cl)ccc1[N+](=O)[O-],inactive,–
CCOP(=O)(OCC)Oc1cc(C)nc(C(C)C)n1,inactive,–
O=c1ccc(=O)[nH][nH]1,inactive,–
COP(=O)(NC(C)=O)SC (stereo not given),inactive,–
COP(=O)(OC)SCn1c(=O)oc2cc(Cl)cnc21,inactive,–
CCC(=O)Nc1ccc(Cl)c(Cl)c1,inactive,–

SMILES,outcome,AC50
COP(=O)(OC)C(O)C(Cl)(Cl)Cl (stereo not given),inactive,–
CSC1=N[C@@](C)(c2ccccc2)C(=O)N1Nc1ccccc1,inactive,–
CC(C1CC1)C(O)(Cn1cncn1)c1ccc(Cl)cc1 (stereo not given),–,25.9 µM (active)
N#CSCSC#N,inactive,–
CCc1cnc(C2=NC(C)(C(C)C)C(=O)N2)c(C(=O)O)c1 (stereo not given),inactive,–
C=C(C)[C@H]1Cc2c(ccc3c2O[C@@H]2COc4cc(OC)c(OC)cc4[C@@H]2C3=O)O1,inactive,–
CCC(CC)Nc1c([N+](=O)[O-])cc(C)c(C)c1[N+](=O)[O-],inactive,–
Cc1cc(C2CC2)nc(Nc2ccccc2)n1,inactive,–
CCc1cccc(CC)c1N(COC)C(=O)CCl,inactive,–
Cc1ccn2nc(S(=O)(=O)Nc3c(F)cccc3F)nc2n1,inactive,–
CCOC(=O)CC(SP(=O)(OC)OC)C(=O)OCC (stereo not given),inactive,–
CCCCN(CC)c1c([N+](=O)[O-])cc(C(F)(F)F)cc1[N+](=O)[O-],inactive,–
CC(C)=CC1C(C(=O)OCN2C(=O)C3=C(CCCC3)C2=O)C1(C)C (stereo not given),inactive,–
CCOP(=S)(OCC)OC(Cl)C(Cl)(Cl)Cl (stereo not given),inactive,–
CC(=NC#N)N(C)Cc1ccc(Cl)nc1,inactive,–
CC1(C(=O)Nc2ccc(O)c(Cl)c2Cl)CCCCC1,inactive,–
CN1COCN(Cc2cnc(Cl)s2)C1=N[N+](=O)[O-],inactive,–
CCCSP(=O)(OCC)Oc1ccc(Br)cc1Cl (stereo not given),inactive,–
CC(Oc1cccc(Cl)c1)C(=O)O (stereo not given),inactive,–
CCCOCC(=Nc1ccc(Cl)cc1C(F)(F)F)n1ccnc1,inactive,–
